TDP1 cell noCPT = qHTS for Inhibitors of human tyrosyl-DNA phosphodiesterase 1 (TDP1): qHTS in cells in absence of CPT; Potency, µM (highest dose often 46.2 µM), for the others: at the top dose activity change, negative = growth inhibition, most hits filed as inhibitors; 15% of 420,000 active; AID 686978, 2013; DT40 Tdp1-/- hTDP1 cells, no CPT, ATP luminescence, 48 h; further: nearly all actives have a fitted effect of over 55% in size
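A cellular qHTS used chicken DT40 cells lacking endogenous Tdp1 but carrying stably transfected human TDP1. Compounds were applied without camptothecin, and cell growth kinetics were judged by ATP-dependent luminescence after ≥48 hr.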
KB-3-1 cytotox = kills parental KB-3-1 adenocarcinoma cells; KB-3-1 viability, CellTiter-Glo ATP luminescence, 72 h; Potency, µM (top dose mostly 46.1 µM), most hits filed as cytotoxic; 1.4% of 400,000 active; AID 1347075; further: nearly all actives have a fitted effect of over 60% in size
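Viability of parental KB-3-1 cells, measured by CellTiter-Glo luminescence, followed a 72 h incubation at 37 °C with pinned compounds in phenol-red-free DMEM containing 10% FBS.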
HT1080 IDH1KD tx = HT-1080 IDH1 knockdown cell toxicity (counter line). HT-1080 IDH1 knockdown viability, ATP luminescence, 48 h. 2% of 360,000 active. Potency, µM (highest dose often 46.1 µM), without a hit: at the highest dose activity, negative = toxicity, actives largely listed as cytotoxic;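 further: 0% = DMSO wells and -100% = cell-free medium wells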
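Assay cells: HT-1080 with IDH1 knockdown, 750 per well, RPMI/5% FBS. Exposure: 48 h at 37 °C following 2 h pre-incubation. Read: CellTiter-Glo luminescence; fitted concentration-response, curve class assigned.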
KB-V1 cytotox = KB-V1 MDR subline cytotoxicity; KB-V1 MDR cells viability, CellTiter-Glo, 72 h; Potency, µM (top dose mostly 46.1 µM), most hits filed as cytotoxic; 3.4% of 400,000 active; further: nearly all actives have a fitted effect of over 60% in size
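Compound-treated KB-V1 multidrug-resistant cells, 72 h, 37 degrees C; viability by CellTiter-Glo. Fitted qHTS curves give the values.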
TDP1 cell CPT = DT40-hTDP1 cell growth loss with CPT; chicken DT40 Tdp1-/-;hTDP1 cells + 20 nM CPT, ATP luminescence, 48 h; Potency, µM (highest dose often 46.2 µM), for inactives: at the highest dose activity change, negative = growth inhibition, hits mostly inhibitors; 12% of 420,000 active; AID 686979; further: nearly all actives have a fitted effect of over 55% in size
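Cell growth measured by CellTiter-Glo luminescence after a minimum 48 h, 37 C compound exposure with 20 nM CPT in Tdp1-knockout DT40 cells stably expressing hTDP1, seeded 400/well; qHTS titration format.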
HT1080NT lethal = kills 2HG-producing HT-1080-NT fibrosarcoma cells. 1.6% of 360,000 active. AID 686970. HT-1080-NT fibrosarcoma viability, CellTiter-Glo ATP luminescence, 48 h. Potency, µM (titrated, usually from 46.1 µM), for inactives: top-dose activity, negative = less viability, actives largely listed as cytotoxic;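 further: NT is the 2HG producing partner of a matched IDH1 knockdown line; 0% = DMSO-treated cells and -100% = media-only wells without cells; nearly all actives have a fitted effect of over 55% in size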
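A 48-hour cytotoxicity screen used HT-1080-NT cells plated 2 hours before compound delivery. ATP-based CellTiter-Glo luminescence measured viability, normalized to DMSO and no-cell controls.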
Numbers without * were called inactive; i = inactive; ? = inconclusive; . = no result given; [ ] = remark or other dose. Rows were chosen to be rich in hits. Some 19% of all compounds tested hit in one or more screens of this group. The call rests on the fitted dose curve; in most records, active means well fitted curve in the direction sought with a large enough effect; inconclusive means small, poorly fitted or top-dose-only effect, or another doubt; inactive means no such curve, though single readings can be large; an effect the other way counts as inactive or inconclusive. Unless noted, on the % scale 0 is the no-effect control and ±100 the full control effect; potency means the concentration at half of the fitted maximal effect.

SMILES | TDP1 cell noCPT | KB-3-1 cytotox | HT1080 IDH1KD tx | KB-V1 cytotox | TDP1 cell CPT | HT1080NT lethal
CC(=O)Nc1nonc1-c1nnc(SCC(=O)Nc2ccc(C)c(Cl)c2)n1C | -18.7% | i | . | i | -16.1% | .
CCOc1ccccc1C(=O)NC1CC2CCCC(C1)N2Cc1nnnn1Cc1ccco1 (stereo not drawn) | 16.4µM* | i | 8.0% | ? | ? | -0.4%
CC(=O)Nc1ccc(-c2cc(C(=O)O)c3ccc(C)cc3n2)cc1 | -5.3% | i | 16.3% | i | 2.0% | 11.9%
CCOC(=O)c1[nH]c(C)c(C(=O)OCC(=O)NC(C)c2ccc(F)cc2)c1C (stereo not drawn) | 1.16µM* | 1.84µM* | 3.66µM* | i | 1.64µM* | 3.66µM*
C[C@@H](NC(=O)c1ncn(Cc2ccccc2)c1C(=O)N[C@H](C)c1ccccc1)c1ccccc1 | ? | i | -3.2% | ? | -1.9% | 6.2%
CCCCCCCCCC[n+]1cccc2cc(Br)ccc21 | 1.26µM* | 1.3µM* | . | ? | 0.631µM* | .
CC(C)(C)OC(=O)C[C@H]1C/C=C\C[C@@H](CC(=O)N[C@@H](CO)Cc2ccccc2)C(=O)NC[C@@H](c2ccccc2)OC1=O | -27.9% | ? | -0.1% | ? | -9.1% | 2.6%
Cn1nnnc1SCCCNCc1cccc(OCc2ccc(F)cc2)c1 | 23.1µM* | i | . | i | ? | .
COc1cccc(C(=O)Nc2nc(C)cs2)c1 | -12.8% | i | -0.9% | i | -17.7% | 2.5%
COc1ccc(SC[C@H](Cc2ccccc2)N2CC[C@@H](C(C)(C)C)CCC2=O)cc1 | ? | ? | -5.2% | ? | 18.4µM* | -2.0%
Cc1ccc(S(=O)(=O)N2CCCC2)cc1C(=O)N1CCC(C)CC1 | -21.1% | i | 1.3% | ? | ? | -0.4%
C=Cc1ccc(CC2(C)C(=O)Nc3c(Cl)cccc32)cc1 (stereo not drawn) | ? | i | 3.0% | i | 0.4% | 13.0%
CCOc1ccccc1C(=O)NC(C)c1ccc2c(c1)OCO2 (stereo not drawn) | ? | ? | ? | 9.2µM* | 18.4µM* | ?
COc1ccc(CNC(=O)c2cc3c(s2)-c2c(C)cccc2OC3)cc1 | -5.8% | i | . | i | -8.2% | .
C(=C\c1ccccc1)/CN1CCN(C(c2cc3ccccc3o2)c2nnnn2C2CCCCC2)CC1 (stereo not drawn) | ? | i | 1.8% | i | 18.4µM* | 5.7%
Cc1cccc2c1N(CCOc1ccc(C(C)(C)C)cc1)C(=O)C2=O | 4.11µM* | ? | ? | i | 2.91µM* | ?
COc1ccccc1N(CC1CO1)S(=O)(=O)c1ccc(C)cc1 (stereo not drawn) | 20.6µM* | i | -1.6% | i | ? | -9.6%
O=[N+]([O-])c1cc(/C=N/n2c(-c3ccncc3)n[nH]c2=S)ccc1Cl | -22.0% | i | -13.8% | i | -8.9% | -9.2%
Cc1ccc(NC(=O)Cn2c(SCc3ccc(F)cc3)nc3cccnc32)cc1F | -25.7% | . | . | . | -28.2% | .
CCOC(=O)C(=Cc1c[nH]c2ccc(S(=O)(=O)N(C)C)cc12)C(=O)OCC | 16.4µM* | i | ? | i | ? | -24.4%
COc1ccc(S(=O)(=O)N2CC3CCCN3c3ccc(C(F)(F)F)cc32)cc1 (stereo not drawn) | ? | i | -25.6% | i | 25.9µM* | -15.4%
CCOC(=O)[C@H]1[C@H]2COc3cc(OC)ccc3[C@@H]2N2C(=O)N(c3cccc(Cl)c3)C(=O)[C@@]12C | 29.1µM* | i | -5.8% | ? | ? | -27.8%
CCN(CCCNC(=O)c1ccc(Sc2ccc(Cl)cc2)c(NC(C)=O)c1)c1ccccc1 | 23.1µM* | . | . | . | ? | .
CC(C)CCN1C(=O)CCC1(C)C(=O)NC1CCCCCC1 (stereo not drawn) | -6.2% | i | -22.8% | 18.4µM* | -23.9% | 17.4%
C=CCN=C1N[C@@H](c2ccccc2)C(C(=O)OC)=C(C)N1CCOC | -23.3% | i | 1.1% | i | -27.5% | 14.2%
CCc1sc(C(=O)Nc2ccc(OC)c(S(=O)(=O)N3CCOCC3)c2)cc1C | ? | i | -11.0% | i | ? | -1.4%[9.24 µM]
